These results are taken from PubChem BioAssay.

Molecules are shown by their SMILES.

Sequence of Fibroblast growth factor 2 (Homo sapiens) (P09038 whole entry, looked up): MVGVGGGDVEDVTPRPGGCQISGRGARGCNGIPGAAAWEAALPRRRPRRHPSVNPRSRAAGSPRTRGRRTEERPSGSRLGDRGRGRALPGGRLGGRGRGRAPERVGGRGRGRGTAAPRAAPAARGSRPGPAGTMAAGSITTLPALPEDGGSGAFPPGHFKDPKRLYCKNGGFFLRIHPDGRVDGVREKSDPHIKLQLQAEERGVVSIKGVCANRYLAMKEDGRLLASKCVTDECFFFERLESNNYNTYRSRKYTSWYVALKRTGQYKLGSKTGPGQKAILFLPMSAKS

One experiment has as its target Fibroblast growth factor 2 (Homo sapiens) (UniProt P09038). In words: basic fibroblast growth factor binding to printed compounds – biochemical, small-molecule microarray, 635/667 nm fluorescence, primary screen (AID 1133). To be noted: FGF2, fluorescence 635/667, higher = more signal.
Take `C=C(C(=O)CC[C@@H](OC(=O)c1ccccc1-c1ccccc1C(=O)O)c1ccc(OCCO)cc1)C(C)C`: the composite z-score amounted to 1.77.

Take `COCCOC(=O)N1C(=O)[C@@]2(c3cc(C#CCCO)ccc31)[C@H](C(=O)N1CCN(c3ncccn3)CC1)[C@H]1C(=O)O[C@H](c3ccccc3)[C@H](c3ccccc3)N1[C@@H]2c1ccc(OCCO)cc1`: the composite z-score was found to be 1.29.

As to `O=C1OC[C@@H](c2ccccc2)n2cc(/C=C/c3ccccc3)cc21`, the composite z-score is -0.574.

Consider `CCOC(=O)C[C@H]1[C@H](OC(=O)c2cc3ccccc3oc2=O)[C@@H](NC(=O)Cc2ccc(OC)cc2)c2cc(OCCCO)ccc2N1C(=O)Cc1ccc(OC)cc1`, for which the composite z-score amounted to 0.453.

In turn, `C=CCN1C(=O)[C@@]2(O[C@@H](CCO)[C@H]([Si](C)(C)c3ccc(OC)cc3)[C@H]2C)c2cc(N3CCCCC3=O)ccc21` showed a composite z-score of 0.821.

Regarding `COc1ccc(CCNC(=O)[C@@]2(C)c3ccccc3C(=O)N(Cc3ccc(OC(F)(F)F)cc3)[C@H]2c2ccc(CO)cc2)cc1`, the composite z-score was 1.76.

`COC(=O)[C@@]1(Cc2ccccc2)[C@H]2c3cc(C(=O)N(C)C)n(CCF)c3C[C@H]2CN1C(=O)c1ccccc1` came in with a composite z-score of -0.551.

On to `COc1ccc(NN2C(C(O)c3ccc(F)cc3)C=CC3C(=O)N(C4CCCCC4)C(=O)C32)cc1` (centres undefined), for which the composite z-score was determined as 0.314.

In turn, `COC(=O)[C@@]1(Cc2ccc(F)cc2)[C@H]2c3cc(C(=O)N(C)C)n(Cc4ccsc4Br)c3C[C@H]2CN1C(=O)c1ccccc1` returned a composite z-score of 0.021.

`COc1ccc(NN2C(C(O)c3ccccc3)C=CC3C(=O)N(C4CCCCC4)C(=O)C32)cc1` (centres undefined): the composite z-score amounted to 0.202.

`C=CC[C@H](OC(=O)Nc1ccc(SC)cc1)c1ccc(O)c(F)c1` came in with a composite z-score of 0.244.

With `CO[C@H]1O[C@H](CO)[C@@H](OC(=O)CCc2ccccc2)[C@@H]2OC(=O)[C@@H](Cc3ccc4ccccc4c3)C/C=C/C[C@H](Cc3ccc4ccccc4c3)C(=O)O[C@@H]12`, the composite z-score is -0.512.

Take `COC(=O)[C@H](Cc1ccccc1)N1CC(C)(OC)O[C@@H](Cc2ccccc2)[C@H]1/C=C/C1CC1` (some centres undefined): the composite z-score was 0.0959.

For `C[C@H]1C2[C@H](Cc3ccccc3)NC(=O)[C@]23C(=O)N[C@@H](Cc2ccccc2)C(=O)N2CCC[C@H]2C(=O)NC/C=C/CC/C=C/C3[C@@H]2O[C@]12C` (some centres undefined), the composite z-score was found to be 0.359.

`C=C(C(=O)CC[C@@H](OC(=O)c1ccccc1-c1ccccc1C(=O)O)c1cccc(OCCO)c1)C(C)C` returned a composite z-score of 1.54.

Regarding `C=C(CCCC)C(=O)CC[C@H](OC(=O)c1ccccc1-c1ccccc1C(=O)O)c1cccc(OCCO)c1`, the composite z-score was 0.591.

With `C=C(CCCC)/C(=C/C[C@@H](OC(C)=O)c1cccc(OCCO)c1)c1cc(C(=O)OC)ccc1OC`, the composite z-score was 0.0923.

`CCCCCN1CC=CC23O[C@@H]4/C=C\CCCOC(=O)C4[C@H]2C(=O)N(CCO)[C@@H]3C1=O` (some centres undefined) returned a composite z-score of -0.0388.

In turn, `O=C1NC(=O)C2C1C=CC(C(O)C1CCCCC1)N2Nc1ccccn1` (centres undefined) yielded a composite z-score of 0.205.

With `COC(=O)C1(CC(C)C)C=C2C(=C(C)C(=O)C2C)CN1` (centres undefined), the composite z-score is -0.583.

`Cc1ccc(N2C(=O)c3ccccc3[C@@H](C(=O)NCCN3CCOCC3)[C@@H]2c2ccc(CO)cc2)nc1` yielded a composite z-score of -1.08.

With `COCCOC(=O)N1C(=O)[C@@]2(c3cc(C#CCNC(N)=O)ccc31)[C@H](c1ccc(O)cc1)N1[C@H](c3ccccc3)[C@H](c3ccccc3)OC(=O)[C@H]1[C@@H]2C(=O)N1CCc2cc(OC)c(OC)cc2C1`, the composite z-score was determined as 0.636.

Take `O=C(NC1CC1)[C@@H]1c2ccccc2C(=O)N(C2CCCCC2)[C@H]1c1ccc(CO)cc1`: the composite z-score is -0.027.

As for `COc1ccc([Si](C)(C)[C@@H]2[C@@H](CC(=O)N(CCO)Cc3ccccc3)O[C@]3(C(=O)N(Cc4cccc(I)c4)c4ccccc43)[C@H]2C)cc1`, the composite z-score came out at 1.68.

Test system in the next experiment: not listed separately
In words: JC-1 mitochondrial potential readout, lung cancer cells – cell-based, A549, JC-1 fluorescence, basal, 24 h, 100 nL, profiling panel (AID 1138).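 Further: A549 lung adenocarcinoma cells under basal conditions with no added stimulus; test concentration not given here.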 To be noted: higher = more signal.
Regarding `O=C(O)C1=CC[C@H]2C(=O)N(c3ccccc3)C(=O)[C@@H]12`, the z-score is -1.27.

`CCc1cccc(NC(=O)O[C@H]2[C@H](OC(=O)Nc3ccccc3-c3ccccc3)[C@H](OC(=O)Nc3ccccc3-c3ccccc3)[C@@H](OC)O[C@@H]2CO)c1`: the z-score is -1.35.

`C=C(COC)/C(=C/C[C@@H](OC(C)=O)c1cccc(OCCO)c1)c1cnc2ccccc2c1` showed a z-score of 0.031.

Take `Cc1ccc(S[C@]2(C(=O)NCc3ccccc3)CC(=O)N(Cc3ccccc3C(F)(F)F)[C@@H]2c2ccc(CO)cc2I)cc1`: the z-score was found to be 1.28.

As for `COCCOC(=O)N1C(=O)[C@@]2(c3cc(C#CC4(O)CCCCCC4)ccc31)[C@H](C(N)=O)[C@H]1C(=O)O[C@H](c3ccccc3)[C@H](c3ccccc3)N1[C@@H]2c1ccc(OCCO)cc1`, the z-score was -1.71.

As to `COc1c(C)cc(-c2cc3c(c(CCc4ccccc4)n2)[Si](C(C)C)(C(C)C)O[C@H]3c2ccccc2)cc1C`, the z-score is 0.386.

Compound `COC(=O)[C@@]1(Cc2ccc(F)cc2)[C@H]2c3cc(C(=O)N(C)C)n(Cc4cccc5ccccc45)c3C[C@H]2CN1C(=O)c1ccccc1` came in with a z-score of 0.319.

On to `CC(C)C[C@@H]1NC(=O)[C@@H]2C[C@H](C(=O)NCCCCCNC(=O)CS)[C@H](c3ccc(O)cc3)N2C1=O`, for which the z-score was -0.976.

For `C=C[C@@H](CO)NS(=O)(=O)c1ccc(Br)cc1`, the z-score was -0.297.

Take `COC(=O)[C@@]1(Cc2ccc(F)cc2)[C@H]2c3cc(C(=O)N(C)C)n(CCF)c3C[C@H]2CN1C(=O)c1ccccc1`: the z-score is 0.656.

As for `COC(=O)[C@@]1(Cc2ccccc2)[C@H]2c3cc(C(=O)N(C)C)n(Cc4nc5ccccc5[nH]4)c3C[C@H]2CN1C(=O)c1ccccc1`, the z-score was 0.157.

As for `C=C(C(=O)CC[C@@H](OC(=O)c1ccccc1-c1ccccc1C(=O)O)c1ccc(OCCO)cc1)C(C)C`, the z-score was 0.58.

In turn, `COCCOC(=O)N1C(=O)[C@@]2(c3cc(C#CCCO)ccc31)[C@H](C(=O)N1CCN(c3ncccn3)CC1)[C@H]1C(=O)O[C@H](c3ccccc3)[C@H](c3ccccc3)N1[C@@H]2c1ccc(OCCO)cc1` returned a z-score of -1.28.

The compound `O=C1OC[C@@H](c2ccccc2)n2cc(/C=C/c3ccccc3)cc21` returned a z-score of -0.512.

Regarding `CCOC(=O)C[C@H]1[C@H](OC(=O)c2cc3ccccc3oc2=O)[C@@H](NC(=O)Cc2ccc(OC)cc2)c2cc(OCCCO)ccc2N1C(=O)Cc1ccc(OC)cc1`, the z-score was -0.202.

`C=CCN1C(=O)[C@@]2(O[C@@H](CCO)[C@H]([Si](C)(C)c3ccc(OC)cc3)[C@H]2C)c2cc(N3CCCCC3=O)ccc21`: the z-score amounted to 0.225.

`COc1ccc(CCNC(=O)[C@@]2(C)c3ccccc3C(=O)N(Cc3ccc(OC(F)(F)F)cc3)[C@H]2c2ccc(CO)cc2)cc1` gave a z-score of 0.791.

The compound `COC(=O)[C@@]1(Cc2ccccc2)[C@H]2c3cc(C(=O)N(C)C)n(CCF)c3C[C@H]2CN1C(=O)c1ccccc1` showed a z-score of 0.551.

On to `COc1ccc(NN2C(C(O)c3ccc(F)cc3)C=CC3C(=O)N(C4CCCCC4)C(=O)C32)cc1` (centres undefined), for which the z-score is -0.462.

For `COC(=O)[C@@]1(Cc2ccc(F)cc2)[C@H]2c3cc(C(=O)N(C)C)n(Cc4ccsc4Br)c3C[C@H]2CN1C(=O)c1ccccc1`, the z-score was -0.51.

On to `COc1ccc(NN2C(C(O)c3ccccc3)C=CC3C(=O)N(C4CCCCC4)C(=O)C32)cc1` (centres undefined), for which the z-score amounted to 0.338.

On to `C=CC[C@H](OC(=O)Nc1ccc(SC)cc1)c1ccc(O)c(F)c1`, for which the z-score is -1.34.

Take `CO[C@H]1O[C@H](CO)[C@@H](OC(=O)CCc2ccccc2)[C@@H]2OC(=O)[C@@H](Cc3ccc4ccccc4c3)C/C=C/C[C@H](Cc3ccc4ccccc4c3)C(=O)O[C@@H]12`: the z-score was 1.98.

Take `COC(=O)[C@H](Cc1ccccc1)N1CC(C)(OC)O[C@@H](Cc2ccccc2)[C@H]1/C=C/C1CC1` (some centres undefined): the z-score turned out to be 0.385.

With `C[C@H]1C2[C@H](Cc3ccccc3)NC(=O)[C@]23C(=O)N[C@@H](Cc2ccccc2)C(=O)N2CCC[C@H]2C(=O)NC/C=C/CC/C=C/C3[C@@H]2O[C@]12C` (some centres undefined), the z-score came to 0.974.

`C=C(C(=O)CC[C@@H](OC(=O)c1ccccc1-c1ccccc1C(=O)O)c1cccc(OCCO)c1)C(C)C` had a z-score of 0.282.

`C=C(CCCC)C(=O)CC[C@H](OC(=O)c1ccccc1-c1ccccc1C(=O)O)c1cccc(OCCO)c1` gave a z-score of 0.15.

Turning to `C=C(CCCC)/C(=C/C[C@@H](OC(C)=O)c1cccc(OCCO)c1)c1cc(C(=O)OC)ccc1OC`, the z-score was 1.63.

The compound `CCCCCN1CC=CC23O[C@@H]4/C=C\CCCOC(=O)C4[C@H]2C(=O)N(CCO)[C@@H]3C1=O` (some centres undefined) displayed a z-score of -0.953.

`O=C1NC(=O)C2C1C=CC(C(O)C1CCCCC1)N2Nc1ccccn1` (centres undefined) showed a z-score of 0.517.

For `COC(=O)C1(CC(C)C)C=C2C(=C(C)C(=O)C2C)CN1` (centres undefined), the z-score is 1.05.

On to `Cc1ccc(N2C(=O)c3ccccc3[C@@H](C(=O)NCCN3CCOCC3)[C@@H]2c2ccc(CO)cc2)nc1`, for which the z-score was -0.0724.

In turn, `COCCOC(=O)N1C(=O)[C@@]2(c3cc(C#CCNC(N)=O)ccc31)[C@H](c1ccc(O)cc1)N1[C@H](c3ccccc3)[C@H](c3ccccc3)OC(=O)[C@H]1[C@@H]2C(=O)N1CCc2cc(OC)c(OC)cc2C1` showed a z-score of -0.683.

`O=C(NC1CC1)[C@@H]1c2ccccc2C(=O)N(C2CCCCC2)[C@H]1c1ccc(CO)cc1` displayed a z-score of 0.116.

`COc1ccc([Si](C)(C)[C@@H]2[C@@H](CC(=O)N(CCO)Cc3ccccc3)O[C@]3(C(=O)N(Cc4cccc(I)c4)c4ccccc43)[C@H]2C)cc1` came in with a z-score of -0.781.
